Measurements from ChEMBL document CHEMBL1201862, “PubChem BioAssay data set” (2004).
Hit rate of the full screen: of about 400,000 compounds, about 2,100 (0.53%) were called active. Roughly 14% stayed inconclusive and do not appear here. The rule behind the calls is not given here. The sample as a whole holds a higher share of actives than the screen did.

target: Ataxin-2 (Homo sapiens) (UniProt Q99700); test: qHTS for Inhibitors of ATXN expression.; format: functional
Sequence (Q99700 whole entry): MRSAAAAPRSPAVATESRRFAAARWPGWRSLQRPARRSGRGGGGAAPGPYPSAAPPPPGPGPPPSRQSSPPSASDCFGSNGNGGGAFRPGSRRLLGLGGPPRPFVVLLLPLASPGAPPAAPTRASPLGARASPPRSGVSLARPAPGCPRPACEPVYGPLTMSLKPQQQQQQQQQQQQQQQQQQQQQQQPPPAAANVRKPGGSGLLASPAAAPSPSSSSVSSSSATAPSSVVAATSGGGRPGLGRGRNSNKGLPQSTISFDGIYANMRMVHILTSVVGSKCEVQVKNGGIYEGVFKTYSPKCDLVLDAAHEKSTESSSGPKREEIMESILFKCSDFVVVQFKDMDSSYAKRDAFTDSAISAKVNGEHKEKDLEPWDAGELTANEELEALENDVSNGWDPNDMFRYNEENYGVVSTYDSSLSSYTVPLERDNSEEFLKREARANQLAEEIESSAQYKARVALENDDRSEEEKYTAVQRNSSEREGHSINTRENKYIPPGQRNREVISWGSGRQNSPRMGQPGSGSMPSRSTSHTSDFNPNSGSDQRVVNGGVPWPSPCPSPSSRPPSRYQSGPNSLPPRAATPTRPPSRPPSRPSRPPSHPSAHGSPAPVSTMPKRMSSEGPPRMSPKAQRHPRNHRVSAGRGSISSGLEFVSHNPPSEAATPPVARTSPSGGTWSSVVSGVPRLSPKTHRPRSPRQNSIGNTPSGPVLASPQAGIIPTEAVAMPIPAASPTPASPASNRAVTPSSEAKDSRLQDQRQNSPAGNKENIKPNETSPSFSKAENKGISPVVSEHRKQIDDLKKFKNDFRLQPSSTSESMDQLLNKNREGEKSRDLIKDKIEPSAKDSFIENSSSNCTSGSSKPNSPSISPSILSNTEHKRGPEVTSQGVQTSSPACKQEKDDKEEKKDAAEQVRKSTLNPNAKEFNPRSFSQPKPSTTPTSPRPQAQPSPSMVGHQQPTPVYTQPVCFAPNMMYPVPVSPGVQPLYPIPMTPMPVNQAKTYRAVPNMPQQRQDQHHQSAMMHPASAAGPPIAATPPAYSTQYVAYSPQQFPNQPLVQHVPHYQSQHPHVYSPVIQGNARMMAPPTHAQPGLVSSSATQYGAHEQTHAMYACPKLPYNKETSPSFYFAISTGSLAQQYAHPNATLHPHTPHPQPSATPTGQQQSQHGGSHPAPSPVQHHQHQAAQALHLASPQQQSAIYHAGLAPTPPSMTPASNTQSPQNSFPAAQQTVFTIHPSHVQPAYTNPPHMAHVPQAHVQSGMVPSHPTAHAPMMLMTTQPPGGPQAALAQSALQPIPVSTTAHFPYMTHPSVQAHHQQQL

Row | SMILES | Potency
1 | COC(=O)Cc1c(C)c2ccc3c(c2oc1=O)CN(Cc1ccccc1OC)CO3 | inactive
2 | Cc1onc(C(=O)NC2CCCCC2)c1[N+](=O)[O-] | inactive
3 | COc1cccc(N2CCc3c(C)nc4ccc(Cl)cc4c32)c1 | inactive
4 | CC1=C/C(=N\OS(=O)(=O)c2ccccc2)C=CC1=O | 31.6 µM (active)
5 | N#CC(C#N)=C1C=C2C=C(N3CCOCC3)CCC2CC1 (centres undefined) | inactive
6 | CCCCCCc1cc2cc(-c3nnc(-c4ccccc4O)o3)c(=O)oc2cc1O | inactive
7 | C/C(=N/OC(=O)C1CC1)c1cc(-c2ccc(Cl)cc2)no1 | inactive
8 | COc1ccc(C(=O)/C=C2\Sc3ccccc3N2C)cc1 | inactive
9 | CC(=O)NC1C(=O)N(CCN2CCOCC2)c2ccc(C)cc21 (centres undefined) | inactive
10 | CCOc1ccc2[nH]c3ccc4nonc4c3c2c1 | inactive
11 | CCOC(=O)c1c2ccc(OCC(=O)NN)cc2n2ccccc12 | inactive
12 | CCc1nc2ccc(C(=O)Nc3cc(-c4ccccc4)ccc3OC)cn2c1N(CC)CCN(C)C | 39.8 µM (active)
13 | CCC/C=C/c1ccc(CN2C(CC(C)C)C(=O)N(Cc3cn(CCC4OCCCO4)nn3)CCS2(=O)=O)cc1 (centres undefined) | 39.8 µM (active)
14 | CCN(C(=O)COC(=O)C1CCC(C(C)(C)C)CC1)c1c(N)n(Cc2ccccc2)c(=O)[nH]c1=O (centres undefined) | 22.4 µM (active)
15 | Cc1cc(-c2cccs2)c2c(N)c(C(=O)c3ccc4c(c3)OCO4)sc2n1 | inactive
16 | COc1ccc(C2c3ccc4ccccc4c3Oc3ncn(CCN4CCOCC4)c(=N)c32)cc1 (centres undefined) | 14.1 µM (active)
17 | CCCCOc1c(C(=O)Nc2ccccc2)nnn1-c1ccccc1 | inactive
18 | O=C(Cn1nnc(-c2ccccc2)n1)NCC(=O)Nc1ccc(F)c(F)c1F | inactive
19 | C=CCn1c(SCC(=O)c2[nH]c(C)c(C(=O)OCC)c2C)nc2scc(-c3ccc(OC)c(OC)c3)c2c1=O | 20 µM (active)
20 | O=c1c2ccccc2[nH]c2ccc(O)cc12 | inactive
21 | CCn1c(CNC(=O)c2ccc3c(c2)OCO3)nnc1SCC(=O)Nc1ccccc1F | inactive
22 | Cc1cc(C(F)(F)F)c(C#N)c(SCC(=O)Nc2nc3cc(Br)ccc3s2)n1 | inactive
23 | COc1cccc(Cc2nc3ccccc3nc2SCC(=O)NCCc2ccccc2)c1 | 35.5 µM (active)
24 | CC1CCN(S(=O)(=O)N2CCN(C(=O)c3ccc4c(c3)OCO4)CC2)CC1 | inactive
25 | Oc1ccc(/C=C/c2ccc3cccc(O)c3n2)cc1Br | inactive

Row | SMILES | Potency
26 | COc1ccccc1-c1ccc(/C=C2\C=CC(=O)O2)o1 | inactive
27 | CC1=CC(=C(C#N)c2nc3ccccc3s2)C=C(C)N1c1ccc(F)cc1F | inactive
28 | Cc1ccc(C2C=C(c3ccc(Cl)cc3)Nc3nc(NC(=O)c4ccco4)nn32)cc1 (centres undefined) | inactive
29 | O=C(O)/C(=C\c1ccco1)NC(=O)c1ccco1 | inactive
30 | O=C(Oc1ccc(C(=S)N2CCOCC2)cc1)c1cccc(Cl)c1 | inactive
31 | Clc1ccc(C2=CC(c3ccco3)n3ncnc3N2)cc1 (centres undefined) | inactive
32 | c1ccc2c3c(c(CN4CCCC4)cc2c1)COC3 | inactive
33 | N=c1c(C(=O)NCc2ccc(F)cc2)cc2c(=O)n3ccccc3nc2n1CC1CCCO1 (centres undefined) | inactive
34 | CCOC1=C2CN(S(=O)(=O)c3ccc(C)cc3)[C@H](c3cccc4ccccc34)C[C@H]2C(C#N)(C#N)C(C#N)(C#N)C1 | 12.6 µM (active)
35 | COC(=O)C1CCN(C(c2cc(OC)c(OC)c(OC)c2)c2sc3nc(C)nn3c2O)CC1 (centres undefined) | inactive
36 | COc1ccccc1NC(=O)c1sc2nc(C)c(C(=O)Nc3ccc(C)cc3C)c(-c3cccs3)c2c1N | inactive
37 | CCN(C(=O)Cc1c(C(=O)O)n(CC)c2ccccc12)c1ccccc1C | inactive
38 | Cc1ccc(C(=O)OCC(=O)Nc2nc(-c3ccccc3)cs2)cc1NC(=O)c1ccco1 | inactive
39 | COc1ccc(NC(=O)Cn2c(SCc3cc(C)ccc3C)nc3ccncc32)c(OC)c1OC | 39.8 µM (active)
40 | C=CC[C@@H](Cc1ccc(F)cc1)C(=O)OC[C@H]1CCCN1C(=O)[C@H](CC=C)CC(=O)N(CCO)Cc1ccccc1 | 35.5 µM (active)
41 | CC(=O)NC(CC(C)C)C(=O)NC(Cc1ccccc1)C(=O)CCl (centres undefined) | 18.9 µM (active)
42 | CCN1C(=O)/C(=C2/Sc3ccccc3N2CC)S/C1=N\c1nc[nH]n1 | inactive
43 | CCC(=O)Oc1c(C(=O)CC)cc2c(C)cc(=O)oc2c1C | inactive
44 | COc1ccc(N2C3=C(C(=O)CC(C)(C)C3)C(c3cnn(C)c3)C3=C2CC(C)(C)CC3=O)cc1 | inactive
45 | COc1ccc(C2C=C(c3ccc(C)c(C)c3)Nc3ncnn32)c(OC)c1OC (centres undefined) | inactive
46 | CCOC(=O)c1c(NC(=O)c2ccc(S(=O)(=O)N(C)C3CCCCC3)cc2)sc2c1CCN(C(C)C)C2 | inactive
47 | Cc1ccc2c(Cl)cc(Cl)c(OCC(=O)O)c2n1 | inactive
48 | Clc1ccc2[nH]c3c(c2c1)CNCC3 | inactive
49 | CNC(=O)NC(=O)C(C)OC(=O)c1c2c(nc3ccccc13)/C(=C/c1cccs1)CC2 (centres undefined) | inactive
50 | C[C@H]1CN([C@@H](C)CO)C(=O)c2cccc(NC(=O)Nc3ccc(C(F)(F)F)cc3)c2O[C@@H]1CN(C)S(=O)(=O)c1ccc(Cl)cc1 | 25.1 µM (active)

Row | SMILES | Potency
51 | O=C(O)c1ccc(C=C(c2nc3ccccc3s2)c2nc3ccccc3s2)cc1 | inactive
52 | CSc1nnc(NC(=O)c2nc(S(=O)(=O)Cc3ccccc3)ncc2Cl)s1 | 28.2 µM (active)
53 | Nc1c(C(=O)N2CCCC2)sc2nc(-c3ccccc3)ccc12 | inactive
54 | Cc1nc2c(ncn2-c2ccccc2)c(=O)n1NC(=O)CN1CCCC1 | inactive
55 | COc1ccc(Cc2noc(CN(C)CCN3CCc4ccccc4C3)n2)cc1OC | inactive
56 | CC(C)CC(NC(=O)OCc1ccccc1)C(=O)NC(Cc1ccccc1)C(=O)CCl (centres undefined) | 9.47 µM (active)
57 | CCc1cc(=O)oc2c(CN3CCN(C)CC3)c(O)ccc12 | inactive
58 | Cc1ccc2cccnc2c1N | inactive
59 | O=C(CN1C(=O)CCC1=O)Nc1nc(-c2ccc3ccccc3c2)cs1 | inactive
60 | O=C1NC(c2ccco2)Nc2sc3c(c21)CCN(Cc1ccccc1)C3 (centres undefined) | inactive
61 | O=C(O)CCCC(=O)N1CCN(c2nc(-c3ccccc3)c3ccccc3n2)CC1 | inactive
62 | CN1CCN(c2nc(-c3cccnc3)nc3scc(-c4ccccc4)c23)CC1 | inactive
63 | Cn1c(O)nnc1-c1cccc(Br)c1 | inactive
64 | Cc1nc2c(c(C)nn2-c2ccccc2)c(C)c1C | inactive
65 | CCCCCCOc1ccc(/C=c2\s/c(=C(/C#N)C(=O)NCc3ccco3)n(-c3ccccc3)c2=O)cc1 | inactive
66 | CC(C)N1C(=O)S/C(=C\c2ccc(-c3ccc(Cl)c(C(=O)O)c3)o2)C1=O | inactive
67 | Cc1ccc(S(=O)(=O)N2CCCN(C(=O)c3ccc(-n4cccn4)cc3)CC2)cc1 | inactive
68 | COc1ccc(C(C(=O)NC2CCCC2)N(C(=O)c2ccco2)c2cc3c(cc2C(C)=O)OCO3)cc1 (centres undefined) | inactive
69 | COc1ccc(Nc2c3c(nc4ccccc24)CCC3)cc1Cl | 28.2 µM (active)
70 | Cc1ccccc1NC(=O)CN1C(=O)S/C(=C\c2ccc(-c3cccc(C(=O)O)c3C)o2)C1=O | inactive
71 | CCOC(=O)N(C)[C@H]1C[C@H]2c3[nH]c4ccccc4c3CCN2C[C@H]1[C@H](C)O | inactive
72 | CCOC(=O)c1sc2ncnc(N3CCN(C)CC3)c2c1C | inactive
73 | Cc1ccc(/C=C/C(=O)c2ccc(N3CCOCC3)cc2)s1 | inactive
74 | Cc1cc(C)c(OCCN2CCOCC2)c(Cl)c1 | inactive
75 | CCN=c1ccc(Br)cc(C(=O)/C=C/c2ccc(Cl)cc2)c1O | 31.6 µM (active)

Row | SMILES | Potency
76 | COc1cccc(NC(=O)c2sc3nc(C)c(C(=O)Nc4ccc(C)cc4C)c(-c4ccc(Br)cc4)c3c2N)c1 | inactive
77 | CC1=NNC(=O)/C1=C\c1cn(-c2ccccc2)nc1-c1ccc(F)cc1 | 8.91 µM (active)
78 | COc1cccc(C2Oc3ccccc3C3CC(c4cccs4)=NN32)c1 (centres undefined) | inactive
79 | CCN(CC)C(=O)Cn1cc(C(=O)C(=O)N2CC=C(c3ccccc3)CC2)c2ccccc21 | inactive
80 | CCOc1ccc(Nc2nc(N)nc(CSC(=S)N3CCN(c4ccccc4)CC3)n2)cc1 | inactive
81 | O=C(NCC1CCCCC1)C1(CC2CC(c3cccc(Br)c3)=NO2)CCNCC1 (centres undefined) | 35.5 µM (active)
82 | c1cc2c3c(cccc3c1)NC1(CCC3(CC1)Nc1cccc4cccc(c14)N3)N2 | 35.5 µM (active)
83 | N#CC1=C(N)Oc2ccc3ccccc3c2C1c1cccnc1 (centres undefined) | 12.6 µM (active)
84 | CCNc1cc2oc(=O)c(CN3CCOCC3)c(C)c2cc1C | inactive
85 | O=S(=O)(Nc1cccc(-c2nc3cccnc3s2)c1)c1ccc2c(c1)CCCC2 | inactive
86 | O=C1N[C@@H](Cc2c[nH]c3ccccc23)COC(=O)[C@@H](Cc2ccc(F)cc2)C/C=C\C[C@H]1CC(=O)N(CCO)Cc1ccccc1 | 35.5 µM (active)
87 | Cc1nn(-c2ccccc2)c(Cl)c1C(=O)N1CCN(c2ncnc3c2cnn3-c2ccccc2)CC1 | 31.6 µM (active)
88 | COc1cccc(C(c2nnnn2C2CCCC2)N2CCN(C/C=C/c3ccccc3)CC2)c1OC (centres undefined) | 17.8 µM (active)
89 | COCCCn1c(C(=O)NCCN2CCOCC2)cc2c(=O)n3ccccc3nc21 | inactive
90 | O=C(N/N=C/c1ccc(N2CCOCC2)cc1)c1ccc(NS(=O)(=O)c2cccs2)cc1 | inactive
91 | O=C(/C=C/Nc1ccccc1Oc1ccccc1)c1ccco1 | inactive
92 | COCCNS(=O)(=O)c1ccc2c3c(cccc13)C(=O)N2C | inactive
93 | O=S(=O)(NCc1csc(-c2cccs2)n1)c1cccc(C(F)(F)F)c1 | inactive
94 | COc1ccc(-c2c(C#N)c(N)nc3c2CCC3)cc1 | inactive
95 | CCOC(=O)c1c(C)nc2sc(C(=O)Nc3ccccc3)c(N)c2c1-c1ccc(OC)cc1 | inactive
96 | COc1cccc(-c2nn(-c3ccccc3)cc2CN(C)Cc2c(C)nc3ccccn23)c1 | 39.8 µM (active)
97 | COc1ccc(Cl)cc1NC(=O)CN1C(=O)NC(C)(Cc2ccc(OC)c(OC)c2)C1=O (centres undefined) | inactive
98 | CN(C)c1ccc(/C=N/N(CCO)C2=NS(=O)(=O)c3ccccc32)cc1 | inactive
99 | O=C1c2ccccc2C(=O)c2[nH]c(O)nc21 | 25.1 µM (active)
